For 1 molecule, inhibition and inhibition of radioligand binding, adenosine A1 results are on record in PubChem BioAssay AID623923 (Vanderbilt Specialized Chemistry Center, 2012).

A short description of the experiment: PubChem AID 623923. The following applies: Ricerca radioligand binding panel, % inhibition, at 10 µM, stronger effect = higher value.

SMILES strings stand for the structures. The source made the active and inactive calls. No rule for the calls is given here.

On to `COc1ccc(C)c2sc(NC(=O)c3ccncc3)nc12`, for which the inhibition of radioligand binding, adenosine A1 is 91% (active). The inhibition (5-HT2B binding) was 70%. In addition, the inhibition (DAT transporter binding) came to 13%. For the setting “GABA-A muscimol site binding”, the inhibition was determined as 47%. Besides, the inhibition (NET transporter binding) was determined as 18%. For the same molecule, the inhibition (PAF receptor binding) turned out to be 34%. In addition, the inhibition (adenosine A2A binding) was 100%. The inhibition (adenosine A3 binding) was found to be 99%. The inhibition (hERG binding) worked out at 13%. Further, the inhibition (muscarinic M1 binding) was -3%. In addition, the inhibition (muscarinic M2 binding) is -2%. Moreover, where the note is “muscarinic M3 binding”, the inhibition came to 3%. For the same molecule, the inhibition (sigma 1 binding) turned out to be 39%.
